# Experimental data as given in PubChem BioAssay (NCI).
# Compounds without any hit were thinned out: in the full panel of roughly 83,000, 20% have a hit.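 Results are percent growth after 48 hours of single-concentration exposure. 100 means growth as in untreated cells, lower positive values show inhibition; negative values down to -100 show cell death.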 A number with no mark means an inactive call. Calls of active or inactive are those of the source. How the source made its calls: active means growth percent below 10; inactive means the rest.
# Experiments:
# Experiment in all cases: NCI-60 one-dose screen, 48 h (100 = growth as untreated, 0 = no growth, -100 = all killed)
# Conditions in all cases: 10 µM
# HCT-15 colon = tested on: HCT-15 colon
# HT29 colon = tested on: HT29 colon
# SNB-75 CNS = tested on: SNB-75 CNS
# SNB-19 CNS = tested on: SNB-19 CNS
# U251 CNS = tested on: U251 CNS
# PC-3 prostate = tested on: PC-3 prostate
# SK-MEL-5 melanoma = tested on: SK-MEL-5 melanoma
# UACC-62 melanoma = tested on: UACC-62 melanoma
# LOX IMVI melanoma = tested on: LOX IMVI melanoma
# SK-MEL-28 melanoma = tested on: SK-MEL-28 melanoma
SMILES,growth (HCT-15 colon),growth (HT29 colon),growth (SNB-75 CNS),growth (SNB-19 CNS),growth (U251 CNS),growth (PC-3 prostate),growth (SK-MEL-5 melanoma),growth (UACC-62 melanoma),growth (LOX IMVI melanoma),growth (SK-MEL-28 melanoma)
CONC[C@]1(C)C=C2C(=O)[C@](C)(O)C3(CC3)C(C)=C2[C@H]1O,-24.4% (active),-12% (active),-80.9% (active),-10.7% (active),3.39% (active),3.46% (active),-37.4% (active),-90% (active),-67.3% (active),-73.2% (active)
O=c1c2ccccc2nc(COc2ccccc2)n1/N=C/c1ccc(F)cc1,76.5%,61.4%,105%,87.7%,101%,76.2%,68.5%,62.9%,94.9%,96%
O=C(CNc1nc(-c2ccccc2)cs1)Nc1ccc([N+](=O)[O-])cc1,-23.5% (active),-44.9% (active),87.6%,38.3%,9.22% (active),33.7%,-69.3% (active),9.93% (active),-19.5% (active),-6.86% (active)
N[C@@H](CSSC[C@H](N)C(=O)Nc1ccc(OCC2CCCC2)cc1)C(=O)Nc1ccc(OCC2CCCC2)cc1,-76.9% (active),-93.3% (active),-96.3% (active),-95.6% (active),-86.6% (active),-87.3% (active),-100% (active),-99.7% (active),-96.1% (active),-99% (active)
Nc1nc(Nc2ccc(Cl)cc2)nn1Cc1cccc(Br)c1,29.9%,54.1%,69.9%,57.2%,58.6%,22.9%,47.4%,29.9%,13.7%,44.8%
COC(=O)C[C@](O)(CCCC(C)(C)O)C(=O)O[C@H]1C(OC)=C[C@@]23CCC(=O)N2CCc2cc4c(cc2[C@@H]13)OCO4,97.8%,93.6%,94.6%,84.4%,114%,89.5%,98.3%,89.5%,78%,103%
Oc1ccc(/C=C2\CCCc3cc4ccc(O)cc4[o+]c32)c(O)c1,10.1%,88.5%,91.9%,58%,8.94% (active),28.8%,69.6%,25%,-31.1% (active),33.9%
O/N=C(\CSc1nnc(-c2c[nH]c3ccccc23)n1-c1ccccc1)c1ccc(Cl)cc1,-48.1% (active),4.47% (active),48%,17.4%,30.5%,-38% (active),21.2%,-43.2% (active),-89.3% (active),21.2%
O=C(Nc1nc2ccccc2s1)c1ccc(Br)cc1,85.8%,87.3%,107%,98.8%,107%,82.1%,70.5%,73.3%,82.9%,90.7%
CCOC(=O)C1NN(c2ccc(S(N)(=O)=O)cc2)c2nc3nc(-c4cccs4)cc(-c4cccs4)c3c(=O)n21 (stereo not given),88.5%,73.9%,66.8%,96.4%,84.5%,80%,75.5%,74.8%,80.7%,73.1%
COc1ccsc1/C=N/NC(=O)c1[nH]c2ccc(Br)cc2c1-c1ccccc1,1.32% (active),-12.2% (active),20.1%,21.8%,6.55% (active),5.35% (active),-47.3% (active),9.1% (active),-18% (active),30.8%
O=C(c1ccc(O)cc1)C1[C@H](c2ccccc2Br)[C@@H](c2ccccc2)NC12C(=O)Nc1ccc(Cl)cc12 (stereo not given in full),12.3%,-30.4% (active),2.75% (active),17.2%,-31.9% (active),2.91% (active),-33% (active),6.97% (active),-100% (active),29.2%
O=c1oc2ccccc2cc1-c1csc(N=Nc2c(O)[nH]c3ccc(Br)cc23)n1,97%,109%,96.1%,29%,40.4%,89.1%,98.1%,78.1%,62.8%,105%
O=C(CNc1nc(-c2ccccc2)cs1)Nc1ccc([N+](=O)[O-])cc1Cl,1.43% (active),34.8%,82.3%,43.8%,15.8%,38.2%,8.63% (active),20.5%,-11.1% (active),62.1%
N#Cc1c(-c2ccc(F)cc2)nc(SCc2ccc(F)cc2)nc1N1CCOCC1,79.9%,92.9%,-17.5% (active),43.7%,47.1%,71.6%,74.3%,69.3%,76.4%,85.8%
Cc1ccn2c(C(=O)c3ccccc3)cc(-c3cc(-c4ccc(N(C)C)cc4)c(C#N)c(N)n3)c2c1,73.1%,63.1%,78.4%,60.9%,31.9%,78.1%,58.1%,64.6%,21.8%,74.3%
COc1ccc(CN2[C@H](C(=O)NCc3ccc(C(=O)NO)cc3)Cc3c([nH]c4ccccc34)[C@H]2C2CC2)cc1,44.4%,39.7%,74.5%,63.4%,47.9%,54.6%,67.3%,20.9%,35.1%,43.7%
Cc1ccc(-c2ccc(SCC(=O)Nc3ccc(Cl)c(C(F)(F)F)c3)nn2)cc1,14.9%,-19.7% (active),-23.5% (active),23.2%,16.5%,28.7%,18.9%,15.5%,33.9%,57.6%
O=C(Cc1ccc2c(c1)CN(C1CCC(=O)NC1=O)C2=O)NCc1cccc2ccccc12 (stereo not given),-30.1% (active),3.65% (active),-33.1% (active),-11.9% (active),17.2%,6.97% (active),-93.8% (active),4.05% (active),-48.3% (active),-10.6% (active)
O=C(NO)c1ccc(CNC(=O)[C@H]2Cc3c([nH]c4ccccc34)[C@H](c3ccccc3)N2)cc1,72.4%,20.2%,52.3%,39.4%,13.4%,33.3%,8.18% (active),-24.5% (active),19.6%,6.06% (active)
O=C(NO)c1ccc(CN2CCN(c3nc(-c4ccccc4)c4ccccc4n3)CC2)cc1,22.5%,30.4%,81.7%,22.8%,15.2%,30.8%,-95.9% (active),-23.9% (active),-60.6% (active),24.1%
CCOC(=O)CNC(=O)CN(Cc1ccccc1)C(=O)[C@@]1(C)CCC[C@]2(C)[C@H]3C[C@H]4C(C(C)C)=C[C@]3(CC[C@H]21)[C@@H]1C(=O)OC(=O)[C@@H]14,18%,42%,81.7%,67.7%,44.4%,39.2%,83.5%,64.4%,24%,82.5%
COc1ccc(C(=O)CSc2nnc(-c3c[nH]c4ccccc34)n2-c2ccccc2)cc1,73.3%,83.1%,15%,29.8%,34.4%,50.3%,81.3%,25.8%,43.5%,49.7%
O=C(Cc1ccc2c(c1)CN(C1CCC(=O)NC1=O)C2=O)NCCc1ccccc1 (stereo not given),-0.692% (active),31.3%,1.96% (active),15.6%,67.8%,11.9%,-54.2% (active),53.7%,81.2%,37.4%
